Screening data as filed in PubChem BioAssay.
CYP2C19 act: human CYP2C19 activators, primary screen, biochemical, luminescence; 96,000 tested, under 10 active; AID 1025, 2008; activation factor at 5 µM; recombinant CYP2C19, luciferin-H EGE luminescence; active compounds read high; 0 = fully inhibited enzyme, 1 = untreated enzyme;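 active means activation factor of at least 2 at 5 µM in the primary screen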;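 further: 0 = wells with 2.5 mM tranylcypromine and 1 = vehicle-only wells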
CYP2C19 inh: blockers of cytochrome P450 2C19 activity – biochemical, luminescence, ADME assay, primary screen; 96,000 compounds, 21% hits; P33261; AID 778, 2007; inhibition, % at 5 µM; CYP2C19 Supersomes, luciferin-H EGE luminescence, 30 min;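 active means CYP2C19 inhibition above a set limit at 5 µM in the primary screen, cut at about 50% in these data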;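 further: plate controls were negative control wells for no effect and 2.5 mM tranylcypromine positive control for full effect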
CYP2C9 act: human CYP2C9 activators, primary screen, biochemical, luminescence; recombinant CYP2C9, luciferin-H conversion; active compounds read high; factor 1 = untreated enzyme, 0 = blocked; activation factor at 5 µM; 96,000 compounds, 1.4% hits;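 active means activation factor of 2 or more for CYP2C9 at a 5 µM dose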;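 further: 0 = sulfaphenazole-blocked wells and 1 = vehicle-only wells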
Target sequence (P11712 whole entry, looked up): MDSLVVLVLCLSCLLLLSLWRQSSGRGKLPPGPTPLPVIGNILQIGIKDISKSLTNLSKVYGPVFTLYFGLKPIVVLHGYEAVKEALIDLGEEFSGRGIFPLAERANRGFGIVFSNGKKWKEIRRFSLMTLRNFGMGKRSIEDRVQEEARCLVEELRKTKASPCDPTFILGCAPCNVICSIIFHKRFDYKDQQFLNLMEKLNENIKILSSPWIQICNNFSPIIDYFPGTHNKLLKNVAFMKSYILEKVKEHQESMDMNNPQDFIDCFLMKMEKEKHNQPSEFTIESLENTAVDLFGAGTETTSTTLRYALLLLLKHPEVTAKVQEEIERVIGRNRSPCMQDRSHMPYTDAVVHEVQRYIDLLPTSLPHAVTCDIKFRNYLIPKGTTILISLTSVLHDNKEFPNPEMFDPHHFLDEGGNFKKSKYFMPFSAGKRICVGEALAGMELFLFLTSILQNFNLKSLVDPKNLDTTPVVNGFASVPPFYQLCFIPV
MRP reversal: reversal of MRP1-mediated doxorubicin resistance, primary screen, H69AR cells, doxorubicin co-treatment | H69AR cells + 2 uM doxorubicin, CellTiter-Glo, 72 h | differential viability (reversal), % at 10 µM | 85,000 compounds, 0.04% hits;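 active means viability drop by adding the cancer drug above about 55%, with treated viability meeting a 40% cutoff, limit read from the data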;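 further: viability without doxorubicin minus viability with 2 µM doxorubicin for each compound; larger differential means the compound sensitizes cells more to doxorubicin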
CYP2C9 inhib: blockers of cytochrome P450 2C9 activity – biochemical, luminescence, ADME assay, primary screen; P11712; CYP2C9 Supersomes, luciferin-H conversion; inhibition, % at 5 µM; 96,000 compounds, 20% hits; AID 777, 2007;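 active means blocking of liver enzyme CYP2C9 beyond about 50% at 5 µM, limit read from the data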
MRP1 act: H69AR viability gain despite doxorubicin, primary screen, MRP-1 activator project, H69AR cells, CellTiter-Glo; viability rescue; viability increase, % at 10 µM; 140,000 compounds, 0.61% hits;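 active means viability gain under doxorubicin at or above a set limit, the compound median plus 3 SD, cut at about 4.7% in these data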;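 further: MRP-1 overexpressing cells given doxorubicin 25 µM after compound pretreatment; 18-22 h compound pretreatment then 72 h with doxorubicin before readout; 0% = doxorubicin-only wells and 100% = vehicle-treated cells without doxorubicin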
* = called active by the depositor. Compounds with a hit are over-represented: about 21% of the library has one in this group of screens.

`COCCn1cnc2c1c(=O)n(CC(=O)c1ccc3c(c1)OCCO3)c(=O)n2Cc1ccccc1` gave MRP reversal 10.
`COc1cccc(-n2nnnc2SCC(=O)NC2CCCC2)c1` gave CYP2C19 act 0.6, CYP2C19 inh 44, CYP2C9 act 2*, MRP reversal -5, CYP2C9 inhib -98 and MRP1 act 0.
Screening CCCc1cc(-c2n[nH]c(C)c2-c2ccc(C(=O)OCC)o2)c(O)cc1O returned CYP2C19 act 0, CYP2C19 inh 97*, CYP2C9 act 0, MRP reversal -19, CYP2C9 inhib 99* and MRP1 act -3.
Screening CS(=O)(=O)N(CC(=O)NC1CCCC1)Cc1ccc(Cl)cc1 returned CYP2C19 act 0.4, CYP2C19 inh 58*, CYP2C9 act 0.7, MRP reversal 5, CYP2C9 inhib 26 and MRP1 act 0.
`COC(=O)c1sc2ccccc2c1-n1cccc1C(=O)C(=O)Nc1ccccc1` gave CYP2C19 act 0.8, CYP2C19 inh 24, CYP2C9 act 0, CYP2C9 inhib 100* and MRP1 act -1.
CCOC(=O)c1sc(C)c2c1NC(c1ccc(Cl)cc1)NC2=O (stereo unspecified) was read as CYP2C19 act 0.9, CYP2C19 inh 12, CYP2C9 act 0.5, CYP2C9 inhib 53* and MRP1 act -4.
Cc1nc2c(-c3ccc(F)cc3)c(C)nn2c(C)c1CCC(=O)N1CCN(c2ccc(F)cc2)CC1 was read as CYP2C19 act 0.4, CYP2C19 inh 62*, CYP2C9 act 0.3, MRP reversal 1, CYP2C9 inhib 67* and MRP1 act -3.
For CC(C)Oc1ccc(C(=O)NC2(C(F)(F)F)NC(=O)N(CCCc3ccccc3)C2=O)cc1 (stereo unspecified) the results were MRP1 act -3.
Cc1ccc(C)c(N(C(=O)Cn2nnc(-c3cccs3)n2)C(C(=O)NC2CC2)c2ccc(C)o2)c1 (stereo unspecified) was read as CYP2C19 act 0.5, CYP2C19 inh 48, CYP2C9 act 0.8, MRP reversal 4, CYP2C9 inhib 22 and MRP1 act -1.
COC(=O)COc1ccc(Oc2nc(SC)nc(N(C)C)n2)nn1 was read as CYP2C19 act 0.7, CYP2C19 inh 31, CYP2C9 act 0.8, MRP reversal 11, CYP2C9 inhib 15 and MRP1 act 0.
Screening O=C(NCC1(c2ccccc2)CCCC1)c1cccc(Br)c1 returned CYP2C19 act 1, CYP2C19 inh 1, CYP2C9 act 0.9, CYP2C9 inhib 6 and MRP1 act 0.
For Cc1ccc(Nc2cc(C)nc(-c3ccccc3O)n2)cc1 the results were CYP2C19 act 0.8, CYP2C19 inh 20, CYP2C9 act 0.4, MRP reversal -23, CYP2C9 inhib 55* and MRP1 act -4.
C=CCn1c(SCC(=O)c2cc(C)n(C(C)COC)c2C)nc2sc(C)c(C)c2c1=O (stereo unspecified) was read as CYP2C19 act 0.1, CYP2C19 inh 89*, CYP2C9 act 0.1, MRP reversal 28, CYP2C9 inhib 91* and MRP1 act -5.
Screening COC(=O)c1ccccc1NC(=S)NC(NC(=O)c1ccco1)C(Cl)(Cl)Cl (stereo unspecified) returned CYP2C19 act 0.6, CYP2C19 inh 42, CYP2C9 act 0.1, CYP2C9 inhib 88* and MRP1 act -4.
Screening Nc1nc(Nc2ccccc2Br)nc(C(F)(F)F)n1 returned CYP2C19 act 0.5, CYP2C19 inh 46, CYP2C9 act 0.5, MRP reversal 5, CYP2C9 inhib 54* and MRP1 act 1.
Cc1ccc(C)c2[nH]c(=O)c(C(c3nnnn3Cc3ccccc3)N3CCc4ccccc4C3)cc12 (stereo unspecified) was read as CYP2C19 act 0.1, CYP2C19 inh 85*, CYP2C9 act 0.3, MRP reversal 0, CYP2C9 inhib 73* and MRP1 act -2.
`Cn1c(SCc2cc(=O)[nH]c3ccccc23)nnc1-c1ccc(Br)cc1` gave CYP2C19 act 0.5, CYP2C19 inh 51*, CYP2C9 act 0.8, MRP reversal 10, CYP2C9 inhib 18 and MRP1 act -2.
Screening CCn1c(=O)n(CC)c2cc(S(N)(=O)=O)ccc21 returned CYP2C19 act 1, CYP2C19 inh 2, CYP2C9 act 0.9, MRP reversal 0, CYP2C9 inhib 9 and MRP1 act 1.
`c1ccc(-n2nnnc2Sc2n[nH]c(-c3ccncc3)n2)cc1` gave CYP2C19 act 0.6, CYP2C19 inh 43, CYP2C9 act 0.2, MRP reversal -11, CYP2C9 inhib 80* and MRP1 act 0.
Screening CCOC(=O)C1Cc2ccccc2CN1 (stereo unspecified) returned CYP2C19 act 1, CYP2C19 inh -1, CYP2C9 act 1, MRP reversal 8, CYP2C9 inhib 0 and MRP1 act -2.
COc1cccc(C(=O)CSc2nnc(-c3cccs3)o2)c1 was read as MRP reversal 5 and MRP1 act -2.
Screening COc1ccc(-c2csc(NC(=O)CCn3cnc4ccccc4c3=O)n2)cc1OC returned CYP2C19 act 0.1, CYP2C19 inh 85*, CYP2C9 act 0.3, CYP2C9 inhib 66* and MRP1 act -2.
CCOC(=O)CNC(=O)CSc1nc2ncc(Br)cc2[nH]1 was read as CYP2C19 act 0.7, CYP2C19 inh 31, CYP2C9 act 0.4, CYP2C9 inhib 64* and MRP1 act 0.
Screening Cc1ccc(C)c(OCCSc2nnc(-c3cccnc3)n2N)c1 returned MRP1 act -2.
`CCCc1cc(C(=O)Nc2cccnc2Cl)no1` gave CYP2C19 act 0.8, CYP2C19 inh 21, CYP2C9 act 0.8, MRP reversal 9, CYP2C9 inhib 23 and MRP1 act 1.
`COC(=O)C1=C(C)N(c2ccc(C(=O)OC)cc2)C(=O)C1` gave CYP2C19 act 0.8, CYP2C19 inh 20, CYP2C9 act 0.8, MRP reversal 5, CYP2C9 inhib 18 and MRP1 act -3.
Cc1sc(NC(=O)c2ccco2)c(CN2CCN(c3ccccn3)CC2)c1C was read as CYP2C19 act 0.3, CYP2C19 inh 65*, CYP2C9 act 0.1, MRP reversal 3, CYP2C9 inhib 89* and MRP1 act -4.
